Screens as filed in PubChem.
BAZ2B inh: inhibitors of human BAZ2B bromodomain | Potency, µM (top dose mostly 114 µM), inactives show at the top dose activity change, negative = inhibition, usual class: inhibitors | Q9UIF8 | 360,000 compounds, 4.4% hits | AlphaScreen BAZ2B-H3K14Ac peptide displacement; further: on the % scale 0 is the no-effect control and ±100 the full control effect; nearly all actives have a fitted effect of over 60% in size
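BAZ2B (50 nM) with biotin-H3(5-23)K14Ac peptide (50 nM) in PBS pH 7.4, 0.01% Tween-20, preformed 30 min, then compound 30 min at room temperature; top concentration 110uM. AlphaScreen streptavidin donor/nickel chelate acceptor beads (10 ug/mL final), 20 min dark, signal read.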
GLS inh: inhibitors of human glutaminase (GLS) | O94925 | GLS enzymatic activity, qHTS titration | Potency, µM (top dose mostly 45.5 µM), inactives show at the highest dose activity change, negative = inhibition, actives largely listed as inhibitors | 410,000 compounds, 0.21% hits | AID 624170; further: on the % scale 0 is the no-effect control and ±100 the full control effect
Target sequence (O94925 whole entry, looked up): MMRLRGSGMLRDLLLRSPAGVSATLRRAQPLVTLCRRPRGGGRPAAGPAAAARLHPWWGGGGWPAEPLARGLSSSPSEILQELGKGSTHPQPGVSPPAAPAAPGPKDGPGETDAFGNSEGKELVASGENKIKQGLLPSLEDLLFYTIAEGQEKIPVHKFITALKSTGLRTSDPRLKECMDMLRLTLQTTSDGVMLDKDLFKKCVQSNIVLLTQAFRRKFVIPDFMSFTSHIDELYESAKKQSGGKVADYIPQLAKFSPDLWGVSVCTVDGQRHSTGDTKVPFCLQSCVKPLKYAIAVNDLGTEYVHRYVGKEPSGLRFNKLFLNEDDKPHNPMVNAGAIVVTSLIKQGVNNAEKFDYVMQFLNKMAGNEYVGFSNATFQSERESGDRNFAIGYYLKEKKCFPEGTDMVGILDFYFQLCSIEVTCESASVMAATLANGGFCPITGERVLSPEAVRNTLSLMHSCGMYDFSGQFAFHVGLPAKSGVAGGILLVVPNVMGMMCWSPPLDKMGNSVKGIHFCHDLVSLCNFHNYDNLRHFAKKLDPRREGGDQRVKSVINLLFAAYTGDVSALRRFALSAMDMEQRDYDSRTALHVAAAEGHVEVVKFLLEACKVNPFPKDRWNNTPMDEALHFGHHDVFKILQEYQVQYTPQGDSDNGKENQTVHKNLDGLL
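Compounds were pin-transferred onto hKGA, after which L-glutamine (1 mM solution) and a detection mix of glutamate oxidase, HRP and Amplex Red were added. Initial and 30 min RT fluorescence reads were collected.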
JMJD2A Tudor: JMJD2A Tudor domain (human) inhibition | O75164 | AlphaScreen JMJD2A-Tudor / H3K4me3 peptide binding | Potency, µM (series often up to 114 µM), for the others: at the highest dose activity change, negative = inhibition, usual class: inhibitors | 390,000 compounds, 4.4% hits; further: on the % scale 0 is the no-effect control and ±100 the full control effect; nearly all actives have a fitted effect of over 50% in size
G9a block: blocks human histone lysine methyltransferase G9a. Q96KQ7. G9a H3K9 monomethylation, AlphaScreen, 2 h. Potency, µM (titrated, usually from 102 µM), inactives show top-dose activity, negative = inhibition, hits mostly inhibitors. 350,000 compounds, 8.8% hits. AID 504332; further: on the % scale 0 is the no-effect control and ±100 the full control effect; nearly all actives have a fitted effect of over 75% in size
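Enzyme 20 nM + cpd, 15 min RT; add b-H3K9 pep 500 nM / SAM 20 uM; 2 h RT; anti-H3K9me1 Ab 0.5 ug/mL + SA donor / anti-rabbit acceptor beads 20 ug/mL each, 10 min; AlphaScreen read.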
HP1b binding inh: HP1-beta chromodomain-methylated histone interaction inhibition | P83916 | AlphaScreen HP1-beta / biotin-H3K9me3 peptide binding | Potency, µM (titrated, usually from 114 µM), without a hit: at the top dose activity change, negative = inhibition, usual class: inhibitors | 390,000 compounds, 0.56% hits | AID 540317; further: nearly all actives have a fitted effect of over 70% in size
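AlphaScreen: HP1-beta (50 nM) preformed 30 min with biotin-H3(1-18)K9me3 peptide (50 nM) in PBS pH 7.4, 0.01% Tween-20. Compound added for 30 min at RT, then streptavidin donor/nickel chelate acceptor beads (10 ug/mL) for 30 min.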
An asterisk follows results filed as active; ? = inconclusive; / = not tested or not shown; [ ] = dose if it differs, or a comment. Most compounds without a hit are left out; they make up all but 10% or so of the library. The call rests on the fitted dose curve; in most records, active means well fitted curve in the direction sought with a large enough effect; inconclusive means small, poorly fitted or top-dose-only effect, or another doubt; inactive means no such curve, though single readings can be large; an effect the other way counts as inactive or inconclusive. Potency means the concentration at half of the fitted maximal effect.

SMILES	BAZ2B inh	GLS inh	JMJD2A Tudor	G9a block	HP1b binding inh
O=C(COC(=O)[C@H](Cc1ccccc1)NC(=O)c1cccs1)Nc1c(Cl)cccc1Cl	-2%	1%	-17%	50µM*	24%
O=C1c2ccccc2C(=O)N1CCc1csc(NNc2nc(CCN3C(=O)c4ccccc4C3=O)cs2)n1	35µM*	19%	?	?	-12%
CN1CCN(c2ncc3nc(-c4cccs4)c(=O)n(C[C@H]4CCCO4)c3n2)CC1	/	/	/	0%[12.7 µM]	/
Cc1ccc(C2CC2C(=O)NNC(=S)Nc2cccc(Cl)c2)cc1 (centres undefined)	-28%	11%	-34%	?	-34%
COc1ccc(NC(=O)/C(Cl)=C(/Cl)S(=O)Cc2ccccc2Cl)cn1 (centres undefined)	-16%	?	-21%	10µM*	-19%
CCc1ccc(OCC(=O)Nc2ccc(N3CCN(S(C)(=O)=O)CC3)cc2)cc1	13%	1%	1%	79µM*	34%
N#CCCSc1ccccc1NC(=O)c1ccc(S(=O)(=O)N2CCCC2)cc1	3%	/	/	10µM*	/
Cc1ccc(Cl)cc1N1C(=O)N(Cc2ccc(C#N)cc2)c2ccccc2S1(=O)=O	-10%	2%	-5%	8%[59 µM]	48%
NC(=S)N/N=C/c1ccc(-c2cc(Cl)ccc2Cl)o1	-2%	2%	?	-6%	-9%
O=C(CCS(=O)(=O)c1ccccc1)N(Cc1cccnc1)c1nc2ccc(F)cc2s1	1%	-9%	-16%	4%[59 µM]	25%
CCOC(=O)C1CCN(c2nc3c(S(=O)(=O)c4ccccc4)nnn3c3ccsc23)CC1	-7%	-1%	-5%	-16%[59 µM]	35%
COc1cccc(CN2CCN(C(=O)c3ccc(-c4ccccc4)cc3)CC2)c1	50µM*	8%	2.2µM*	13µM*	32µM*
C/C(=N\NS(=O)(=O)c1ccc(C)cc1)c1cc2ccccc2oc1=O	-1%	0%	-6%	-25%	36%
CC(=O)Nc1ccc(S(=O)(=O)N(C)CC(=O)OC(C)C(=O)NC2(C#N)CCCCC2)cc1 (centres undefined)	/	-1%	/	/	/
COc1cc(OC)c(C=CC(=O)c2ccccc2O)c(OC)c1	/	-6%	?	/	28µM*
Cc1ccc(-c2nc3c(c(=O)[nH]c(=O)n3Cc3ccccc3)n2C)s1	-1%	/	/	32%[59 µM]	/
O=C(COc1ccc(Cl)cc1)N1N=C(c2cccs2)CC1c1ccco1 (centres undefined)	/	8%	-15%	/	58%
Cc1ccc(C(=O)Nc2c(C(=O)Nc3ccc(C)c(C)c3)sc3nc(C)cc(C)c23)cc1	-7%	2%	-20%	11%[59 µM]	19%
COC(=O)c1cc(CN2C(=O)c3ccccc3C2=O)c(O)c([N+](=O)[O-])c1	56µM*	0%	-6%	6%	49%
CC1CCC/C(=N/Nc2nc3ccccc3s2)C1 (centres undefined)	?	4%	?	-7%	?
O=C(NCC(c1ccc2c(c1)OCO2)N1CCOCC1)C(=O)Nc1ccc(Cl)cc1 (centres undefined)	-5%	1%	-5%	12%[59 µM]	7%
CCCCn1c(N)c(N(CC(C)C)C(=O)c2ccc(-c3ccc([N+](=O)[O-])cc3)o2)c(=O)[nH]c1=O	-2%	0%	-11%	40µM*	8%
COc1ccc(N2CCN(C(=O)c3ccc4c(c3)CCN4S(=O)(=O)c3ccccc3)CC2)cc1	20µM*	24%	?	28µM*	32%
COc1cc(CC(=O)Nc2ccc3c(c2)CCC3)cc(OC)c1OC	2%	-16%	-16%	4%[59 µM]	28%
CCCCC(=O)NC(=S)Nc1cccc(NC(=O)CC)c1	3%	40%	-21%	41%[0.0925 µM]	16%
CC(=O)c1ccc(OCC(=O)Nc2ccc(N3CCCCC3)cc2)cc1	45µM*	22%	?	-17%[12.7 µM]	?
CCC1=Nc2cc(C(=O)N3CCCCC3)ccc2Sc2ccc(C)cc21	-32%	-14%	?	?	0%
O=C(CN1C(=O)C2CCCCC2C1=O)NC1CCCc2ccccc21 (centres undefined)	-2%	5%	-7%	?	37%
C=CCn1c(O)c(C2=c3ccccc3=NC2=O)sc1=Nc1ccc(O)cc1	22µM*	4%	22µM*	-28%[12.7 µM]	?
